PubChem BioAssay

Test: viability profiling in RPMI8226 myeloma cells – cell-based, resazurin fluorescence, basal, 24 h, PK04 Diversity Set, profiling panel (AID 1180);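 also: RPMI8826 multiple myeloma cell line at 5000 cells per well; test concentration not given here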
Details: higher = more signal
C=CCC(OC(C)=O)[C@@H]1[C@@H](N(Cc2cccc3ccccc23)C(=O)c2cccc3ccccc23)c2cc(OCCCO)ccc2N1C(=O)Cc1ccc2ccccc2c1 (stereo not given in full) showed a z-score of -0.0924.
With CCCCNC(=O)c1ccc(C#C[Si](C)(C)C)c(OC(C)=O)c1 the z-score was 0.0873.
In the case of CCOC(=O)C1=CC[C@@H](c2ccccc2Cl)N(S(=O)(=O)c2ccc(C)cc2)[C@H]1c1cccc(OC)c1, the z-score is reported as -1.53.
In the case of Cc1ccc(F)cc1S(=O)(=O)N[C@@H]1CCN(Cc2ccc3c(c2)OCO3)C1, the z-score is reported as 0.224.
With C#CCN(C/C=C/c1ccccc1)[C@H](CO[Si](C)(C)C(C)(C)C)c1ccccc1 the z-score was -0.764.
For N[C@@H](Cc1ccccc1)Cn1cc(C2(O)CCCCC2)nn1, the z-score was -0.785.
COCCOC(=O)N1C(=O)[C@@]2(c3cc(C#CCC(C(=O)OC)C(=O)OC)ccc31)[C@H](c1ccc(OCCO)cc1)N1[C@H](c3ccccc3)[C@H](c3ccccc3)OC(=O)[C@H]1[C@@H]2C(=O)N1CCCCCCC1 gave a z-score of 0.174.
Work on COc1ccc(NC(=O)O[C@H]2[C@H](OC(=O)Nc3ccc4c(c3)OCO4)[C@H](OC(=O)Nc3ccc4c(c3)OCO4)[C@@H](OC)O[C@@H]2CO)cc1 yielded a z-score of -0.686.
Compound COc1ccc(NN2C(C(O)c3cc(C(F)(F)F)cc(C(F)(F)F)c3)C=CC3C(=O)N(C4CCCCC4)C(=O)C32)cc1 (stereo not given) has a z-score of 0.283.
COCCOC(=O)N1C(=O)[C@@]2(c3cc(C#Cc4ccc(OC)cc4)ccc31)[C@H](C(=O)Nc1nc3ccccc3s1)[C@H]1C(=O)O[C@H](c3ccccc3)[C@H](c3ccccc3)N1[C@@H]2c1ccccc1OCCO showed a z-score of 1.85.
